Reference: PubChem BioAssay AID686979 (National Center for Advancing Translational Sciences (NCATS), 2013)
The whole screen tested about 420,000 compounds, of which about 50,000 (12%) were called active. Inconclusive results (about 26%) are left out. The full list was thinned out, with actives kept by preference. Unmarked numbers belong to inactive results. The call rests on the fitted dose curve; in most records, active means well fitted inhibition curve with a large enough effect; inconclusive means small, poorly fitted or top-dose-only effect; inactive means flat fitted curve, though single readings scatter.

assay: qHTS for Inhibitors of human tyrosyl-DNA phosphodiesterase 1 (TDP1): qHTS in cells in presence of CPT; settings: chicken DT40 Tdp1-/-;hTDP1 cells + 20 nM CPT, ATP luminescence, 48 h; series mostly up to 46.2 µM; activity change, negative = growth inhibition: at the top concentration; further: nearly all actives have a fitted effect of over 55% in size
In short: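 Cell growth measured by CellTiter-Glo luminescence after a minimum 48 h, 37 C compound exposure with 20 nM CPT in Tdp1-knockout DT40 cells stably expressing hTDP1, seeded 400/well; qHTS titration format.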
On the % scale 0 is the no-effect control and ±100 the full control effect; potency means the concentration at half of the fitted maximal effect.

| Compound | activity change, negative = growth inhibition | Potency |
| --- | --- | --- |
| Cc1cc(C)cc(N(CCC#N)C(=O)CN2C(=O)NC3(CCCC3)C2=O)c1 | -11.4% | – |
| Cc1nnc(SCC(=O)Nc2ccc(S(=O)(=O)Nc3ccc(Cl)nn3)cc2)s1 | -11.3% | – |
| CCC(C)c1ccc(NC(=S)N2CCCC2)cc1 (configuration not stated) | – | 13 µM (active) |
| COc1cccc(OCCCN2CCCCCC2)c1 | – | inactive |
| COc1cc(NC(=O)c2nn(-c3ccc(C)cc3)c(=O)c3c2c2ccccc2n3C)cc(OC)c1OC | -3.89% | – |
| CC(CN1CCC(n2nccc2NC(=O)C2CCCC2)CC1)c1ccccc1 (configuration not stated) | 7.53% | – |
| CN(Cc1ccccc1)C(=O)c1cn(C)c2ccc(S(=O)(=O)N(C)C3CCCCC3)cc2c1=O | -20% | – |
| O=c1c(CCc2ccccc2)nc2cncnc2n1C1CC1 | 2.45% | – |
| S=C(NCc1ccc(Cl)cc1)NC1CCCCC1 | -20.8% | – |
| CCn1cc2nc(SCc3cccc(F)c3)n(CCc3ccccc3)c(=O)c2n1 | – | 16.4 µM (active) |
| C[C@H](CO)N1C[C@H](C)[C@H](CN(C)C(=O)Nc2ccc3c(c2)OCO3)Oc2ncc(Br)cc2C1=O | – | inactive |
| COc1cc(C(=O)NCC(=O)N2CC=C(c3ccccc3)CC2)cc(OC)c1OC | – | 16.4 µM (active) |
| COc1ccccc1CNC(=O)CS(=O)(=O)c1cccc2nsnc12 | -18.4% | – |
| COc1c(Br)cc2c(C)c(C(=O)N3CCOCC3)oc2c1Br | – | 20.6 µM (active) |
| Cc1ccn(CC(=O)NC2CCCN(Cc3ccccc3F)C2)n1 (configuration not stated) | 6.73% | – |
| COc1cc(NS(=O)(=O)c2ccc(NC(C)=O)cc2)cc(OC)c1 | – | 14.6 µM (active) |
| COc1ccc(OCC(=O)N2CCN(C(=O)COc3ccccc3)CC2)cc1 | -6.66% | – |
| COc1ccc(OC)c(-c2csc(-c3cccs3)n2)c1 | -17.7% | – |
| Nc1ncnc2c1ncn2[C@@H]1O[C@H](C(=O)N2CCSC2)[C@@H](O)[C@H]1O | -29.7% | – |
| Cc1ccc(-n2c(C)cc(C(=O)CSc3nnc4ccccn34)c2C)cc1 | – | 23.1 µM (active) |
| COc1ccccc1NC(=S)N1CCN(C(c2ccccc2)c2ccccc2)CC1 | – | 16.4 µM (active) |
| O=C(NCc1ccccc1)C(c1cccnc1)N(C(=O)c1csnn1)c1ccc(F)cc1 (configuration not stated) | -0.462% | – |
| CC[C@]12c3[nH]c4ccc(OC)cc4c3CCN1C(=O)C(CC(=O)NCCN1CCOCC1)C[C@@H]2C(=O)N1CCN(C(=O)C2CC2)CC1 (some centres not stated) | -0.596% | – |
| COc1cc2nc(SCC(=O)Nc3ccccc3F)n3nc(-c4ccccc4)nc3c2cc1OC | – | inactive |
| NC(=O)CSc1nnc(NC(=O)c2ccc3ccccc3c2)s1 | -12.1% | – |
| S=C(NNC(=S)NC1CC2C=CC1C2)NC1CC2C=CC1C2 (configuration not stated) | -3.95% | – |

| Compound | activity change, negative = growth inhibition | Potency |
| --- | --- | --- |
| Cc1ccc(S(=O)(=O)N[C@H]2CCC[C@@H]2O)cc1 | 23.7% | – |
| CCc1nc2ccc(C(=O)NCc3ccc(OC)cc3)cn2c1N(CC)Cc1cccc(Br)c1 | – | 23.1 µM (active) |
| Cc1nnc2n1N=C(c1ccccc1)CS2 | 13.6% | – |
| C[C@@H]1CN([C@@H](C)CO)C(=O)c2cc(NS(C)(=O)=O)ccc2O[C@@H](C)CCCCO[C@H]1CN(C)C(=O)Nc1ccc2c(c1)OCO2 | -18.7% | – |
| CCCCNC(=O)CSc1nccn1Cc1ccccc1 | -14.5% | – |
| CCOc1ccc2nc(N(CCN(C)C)C(=O)c3ccc4ccccc4c3)sc2c1 | -27.2% | – |
| O=C(Cc1ccc(Cl)cc1)Nc1ccc2nn(-c3ccc(Cl)cc3)nc2c1 | -7.92% | – |
| Cc1cc(C)c2nc(N3CCC(C(=O)NCCN4CCOCC4)CC3)sc2c1 | -15.1% | – |
| COc1ccc(CCNC(=O)CSc2nnc3ccc(-c4ccncc4)nn23)cc1 | -27.7% | – |
| CCCCn1c(N)c(N(CCOC)C(=O)c2cccc(OCc3ccccc3)c2)c(=O)[nH]c1=O | -10.2% | – |
| CN(C(=O)c1cccc([N+](=O)[O-])c1)c1ccccc1C(=O)NCc1ccccc1 | 2.21% | – |
| COc1ccc(C2=NN(C(=O)c3cccnc3)C(c3ccccc3)C2)cc1 (configuration not stated) | -8.32% | – |
| O=C(C1CCN(Cc2ccc(Cl)cc2)CC1)N1CCN(Cc2ccc3c(c2)OCO3)CC1 | – | 23.1 µM (active) |
| CC(NC(=O)C(=O)N/N=C/c1ccc(Cl)cc1)c1ccccc1 (configuration not stated) | -6.61% | – |
| COC(=O)C1=C(C)Nc2ncnn2C1c1ccco1 (configuration not stated) | 4.8% | – |
| CN(CC(=O)Nc1ccc(OC(F)(F)F)cc1)C(=O)C1CCC1 | -22.9% | – |
| C[C@H]1NS(=O)(=O)c2cc(Cl)ccc2O[C@@H]1c1ccccc1 | -16.9% | – |
| C=Cn1cc[n+](CC(=O)c2ccc(OC)c(OC)c2)c1 | -2% | – |
| O=C1c2ccccc2-c2ccccc2NC1O (configuration not stated) | 11.2% | – |
| COc1ccc(-c2ccc(CN3C(CC(C)C)C(=O)N(Cc4cn(CC5CCCCC5)nn4)CCS3(=O)=O)cc2)cn1 (configuration not stated) | – | 20.6 µM (active) |
| O=C(N/N=C/c1ccoc1)c1ccc(Cl)cc1Cl | -6.06% | – |
| O=C(Nc1ccc(NC(=O)c2cccs2)cc1)c1ccc2ccccc2c1 | -3.7% | – |
| COc1ccc(CNS(=O)(=O)c2cc(-c3cc(C)no3)ccc2C(C)C)cc1 | – | 0.92 µM (active) |
| Cc1nnc(SC(C(=O)c2ccccc2)c2ccccc2)[nH]c1=O (configuration not stated) | -0.428% | – |
| O=C(CSc1nnnn1C1CCCC1)N1CCCCC1 | -12.8% | – |
| Cc1c(NC(=O)CSc2nnc(-c3cccnc3)n2N)c(=O)n(-c2ccccc2)n1C | 4.52% | – |

| Compound | activity change, negative = growth inhibition | Potency |
| --- | --- | --- |
| Oc1ccc(/C=N/Nc2nc(-c3ccccc3F)nc3ccccc23)c(O)c1 | – | 5.8 µM (active) |
| CN(CC(O)COc1ccc(S(=O)(=O)N2CCOCC2)cc1Cl)C1CCCCC1 (configuration not stated) | -8.6% | – |
| CCOC(=O)N1CCN(C(=O)c2ccc3c(=O)n(CCc4ccc(OC)c(OC)c4)c(=O)[nH]c3c2)CC1 | – | 20.6 µM (active) |
| Cc1cc(C)cc(NC(=O)CCCc2nc(-c3ccccc3Cl)no2)c1 | -7.11% | – |
| Cc1nnc(NC(=O)c2ccc3nccnc3c2)s1 | -17.6% | – |
| COc1ccc(CCN2CC(C(=O)NCCN3CCNC3=O)CCC2=O)cc1 (configuration not stated) | 2.06% | – |
| COCCNC(=O)C(c1ccc(C)cc1)N(C(=O)CCC(=O)Nc1ccccn1)c1cccc(C)c1 (configuration not stated) | -11% | – |
| CC(=O)Cc1nsc(NC(=O)c2csc3c2CCCC3)n1 | -8.51% | – |
| COC(=O)c1ccc(C)c(NC(=O)Cn2c(C)csc2=O)c1 | -8.88% | – |
| CC1(C)Oc2ccc3ccc(=O)oc3c2/C(=N/O)C1=O | 10.3% | – |
| COc1cc(/C=C/C(=O)O)cc(S(=O)(=O)Nc2ccccc2SC)c1OC | 1.85% | – |
| CCCCc1nn2c(=O)cc(COC(=O)c3cccc(NC(=O)COc4ccccc4)c3)nc2s1 | -7.98% | – |
| O=C(c1cc(C(=O)N2CCN(c3ccc(F)cc3)CC2)cc([N+](=O)[O-])c1)N1CCN(c2ccc(F)cc2)CC1 | – | 8.2 µM (active) |
| Cc1ccc2c(NC(=O)C3CC3)cccc2n1 | -3.12% | – |
| CCCCN=C1C([N+](=O)[O-])=CC=C2C1=NC1(CCCCC1)N2O | -26.7% | – |
| Cc1cc(C)c2c(c1)cc(C)c1nnc(SCC(=O)Nc3cc(C)on3)n12 | – | 8.2 µM (active) |
| O=C(NNc1cc(Cl)cc(Cl)c1)c1c(F)cccc1Cl | -10.4% | – |
| Cc1cnc(NC(=O)CSc2nnc(C)s2)s1 | -12.2% | – |
| CC(=O)Nc1ccc(NC(=O)COc2ccc(S(=O)(=O)NC(C)c3ccccc3)cc2)cc1 (configuration not stated) | -5.71% | – |
| COc1ccc(S(=O)(=O)N2CCN(C(=S)NCC3CCCO3)CC2)cc1OC (configuration not stated) | 6.64% | – |
| CCCSc1nc2[nH]ncc2c(=O)[nH]1 | -6.23% | – |
| CN(C(=O)CN1C(=O)NC(C)(CCc2ccccc2)C1=O)c1ccccc1 (configuration not stated) | 5.1% | – |
| CCCc1ccc(OCc2ccc(C(=O)N/N=C/c3cccc([N+](=O)[O-])c3)o2)c(OC)c1 | – | 8.2 µM (active) |
| O=C(CSc1nc2ccccc2c(=O)n1CCCO)NC1CC1 | -3.57% | – |
| CCOn1c(SC(C)C)nc2ccccc2c1=O | -7.27% | – |
| CCOc1c(CNCc2ccc(C(=O)O)cc2)cccc1OC | 12.2% | – |

| Compound | activity change, negative = growth inhibition | Potency |
| --- | --- | --- |
| CC(C)C(=O)Nc1ccc2c3c(cccc13)CC2 | -12.5% | – |
| CCN=c1sc(C(=O)Nc2ccccc2)c(C)n1CC | 2.49% | – |
| COc1cc(OC)c2c(c1Cl)OC1(C2=O)C(O)=CC(=O)CC1C (configuration not stated) | -20.9% | – |
| CC(C)c1ccc(NS(=O)(=O)c2ccc3[nH]cc(C(=O)NC4CCCC4)c(=O)c3c2)cc1 | 0.142% | – |
| CCCC[C@@H]1CN=C(N)N1CCc1cc(C(F)(F)F)cc(C(F)(F)F)c1 | – | 3.66 µM (active) |
| Cc1cc(/C=N/n2cnnc2)c(C)n1-c1cccc(C(=O)O)c1 | -0.903% | – |
| CC(C)CNS(=O)(=O)c1ccc(CCC(=O)NCc2ccc(Cl)cc2)cc1 | -12% | – |
| CCOC(=O)c1cccc(NS(=O)(=O)c2cn(C)c(C)n2)c1 | -13.1% | – |
| COc1cc(C(=O)NCc2nnc(SCC(=O)Nc3nc4ccc(C)cc4s3)o2)cc(OC)c1OC | – | 4.11 µM (active) |
| NC(=O)c1sc(-c2ccsc2)cc1N | 3.43% | – |
| CS(=O)(=O)N1CCc2nc(-c3ccccc3)sc2C1 | 5.62% | – |
| Cn1c(=O)c2c(n3c4ccccc4nc13)NC(=O)CC2c1cccc(Cl)c1 (configuration not stated) | – | inactive |
| Cc1cc(Br)cn2c(Cc3ccccc3C(F)(F)F)c(-c3ccc(Cl)cc3)nc12 | -17% | – |
| Cc1ncc2c(c1CNS(=O)(=O)N(C)C)CCN(C(=O)c1ccccc1F)C2 | 12.2% [at 9.04 µM] | – |
| CC(NC(=O)c1ccccc1)C(=O)Nc1ccccc1 (configuration not stated) | – | inactive |
| O=C1OC(Oc2ccc(Br)cc2)(c2ccccc2)c2ccccc21 (configuration not stated) | -0.929% | – |
| CNC(=S)N/N=C/c1ccc(N2CCOCC2)s1 | – | 4.61 µM (active) |
| CCc1ccc(N2C(=O)CN(S(=O)(=O)CC)CC2(C)C(=O)NC2CCCCC2)cc1 (configuration not stated) | -10.8% | – |
| N#Cc1ccc(/C=C2\CCn3c2nc2cc(C(=O)O)ccc2c3=O)cc1 | -17.5% | – |
| CCS(=O)(=O)c1ccc2c(c1)N(S(=O)(=O)c1ccccc1)CC(C(=O)O)O2 (configuration not stated) | – | inactive |
| COc1cc(=O)[nH]c(=O)n1C(=O)Cc1ccccc1 | – | 13 µM (active) |
| COc1ccc2[nH]c(C(=O)N3CCN(C)CC3)c(C)c2c1 | – | inactive |
| CC(=O)N1CC[n+]2c(-c3ccc([N+](=O)[O-])cc3)csc21 | – | 18.4 µM (active) |
| Cc1ccc(S(=O)(=O)Nc2nc3ccccc3s2)cc1[N+](=O)[O-] | 5.53% | – |
